The nature of this test: NCI Yeast Anticancer Drug Screen. Data for the cln2 rad14 strain (AID 165).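 Also: 0% = growth equal to vehicle treated cultures.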 The following applies: S. cerevisiae cln2 rad14 strain, stronger effect = higher value. The protocol: Growth inhibition of yeast strains with defined genetic alterations is measured as a screen for potential anti-cancer activity. Selected strains with alterations in DNA damage repair or cell cycle control were exposed to compounds and growth inhibition was measured relative to vehicle treated controls. The strain used in this assay is cln2 rad14

[1] abbreviates: at 5.0 µM (retest, dose inferred, filed as 0.5).
[2] abbreviates: at 50.0 µM (retest, dose inferred, filed as 5.0).

Structures are written as SMILES. Several values for one entry are separate records, joined by “and”; a condition that tells them apart may be missing. Equal entries are not always repeated. The panel holds about 79,000 compounds, 15% with a hit somewhere; the sample as a whole holds those more often. Where a structure was tested more than once in an assay, its records may differ in their call. Activity calls are given as the source filed them. Rule as the data show it: active = growth inhibition above about 70%; inactive = the rest.

In the case of `O=Cc1cc([N+](=O)[O-])cc(CCl)c1O`, the growth inhibition under setting [1] is -58% (inactive), the growth inhibition under setting [2] is -17% (inactive) and the growth inhibition (at 50.0 µM) was 20.1% (inactive).

For `O=C1C(Cl)=C(Cl)C(Cl)(Cl)C(Cl)=C1Cl`, the growth inhibition by setting is: under setting [1], 19% (inactive) and 13% (inactive); under setting [2], 99% (active) and 98% (active); (at 50.0 µM) 98.7% (active) and -4.55% (inactive).

Take `COc1ccc2[nH]c3c(C)c4ccncc4c(C)c3c2c1`: the growth inhibition by setting is: under setting [1], 21% (inactive); under setting [2], 99% (active); (at 50.0 µM) 91.8% (active) and 99% (active).

Regarding `COc1ccc(Oc2ccccc2N)cc1`, the growth inhibition under setting [1] is -8% (inactive), the growth inhibition under setting [2] is 95% (active) and the growth inhibition (at 50.0 µM) is 88.3% (active).

As to `O=C1Nc2ccccc2C1(O)C/C(=N/O)c1ccc2ccccc2c1` (configuration not stated), the growth inhibition is, setting by setting: under setting [1], 52% (inactive); under setting [2], 44% (inactive); (at 50.0 µM) 38% (inactive).

Regarding `Cc1n(-c2ccccc2)c2c([n+]1Cc1ccc([N+](=O)[O-])cc1)C(=O)c1ccccc1C2=O`, the growth inhibition was 1% (inactive) under setting [1], 92% (active) under setting [2] and 85.2% (active) (at 50.0 µM).

For the molecule `c1ccc(-c2[nH]c3ccccc3c2-c2ccccn2)cc1`, the growth inhibition is, setting by setting: under setting [1], 4% (inactive); under setting [2], 8% (inactive); (at 50.0 µM) 99.1% (active).

Turning to `O=C1/C(=C/c2ccc(Cl)cc2)CNC/C1=C\c1ccc(Cl)cc1`, the growth inhibition runs as follows: under setting [1], 69% (inactive) and 44% (inactive); under setting [2], 85% (active) and 73% (active); (at 50.0 µM) 83.8% (active) and 83.5% (active).

Consider `Oc1cc2c(cc1C(c1ccc3c(c1)OCO3)N1CCN(C(c3ccc4c(c3)OCO4)c3cc4c(cc3O)OCO4)CC1)OCO2` (configuration not stated), for which the growth inhibition by setting is: under setting [1], 8% (inactive); under setting [2], 49% (inactive); (at 50.0 µM) 24.4% (inactive).

For `C[C@H]1CC[C@H]([C@@H](C)[C@H]2[C@@H](O)C[C@H]3[C@@H]4CC[C@H]5C[C@@H](O)CC[C@]5(C)[C@H]4CC[C@]23C)NC1`, the growth inhibition runs as follows: under setting [1], 23% (inactive) and 1% (inactive); under setting [2], 97% (active) and 60% (inactive); (at 50.0 µM) 91% (active) and 88.3% (active).

As to `Nc1cc2c(cc1Cl)[nH]c(=O)c1cc(Cl)ccc12`, the growth inhibition under setting [1] is 10% (inactive), the growth inhibition under setting [2] was 6% (inactive) and the growth inhibition (at 50.0 µM) is -0.9% (inactive).

Take `Nc1cc2ccccc2c2c1ccc1ccccc12`: the growth inhibition is -56% (inactive) and -2% (inactive) under setting [1]; 24% (inactive) and 95% (active) under setting [2]; 95.3% (active) and 90.5% (active) (at 50.0 µM).

`Cc1ccc(CC(=O)c2c(C)[nH]c3ccccc23)cc1C`: the growth inhibition was 40% (inactive) under setting [1], 44% (inactive) under setting [2] and 93.5% (active) (at 50.0 µM).

For the molecule `CC[C@](O)(CC(=O)O[C@H]1C(=O)O[C@@H]2C[C@H]3C(C)=CC(=O)[C@@H](O)[C@]3(C)[C@H]3[C@@]4(O)OC[C@]32[C@@H]1[C@@H](C)[C@H]4O)C(C)C`, the growth inhibition runs as follows: under setting [1], 58% (inactive); under setting [2], 98% (active); (at 50.0 µM) 92.1% (active).

For the origin of these results see PubChem BioAssay (NCI).
